Data on 38 molecules can be found in ChEMBL document CHEMBL4513135, “CO-ADD screening of IQOG CSIS (Spain) compounds”.

For orientation: Inhibition means the relative decrease from the control value, in per cent.

Assay [1] has as its system Klebsiella pneumoniae. Conditions: Concentration 32 ug.mL-1; ASSAY_TEST Inhibition of Bacterial Growth; detection method Absorption (OD600); MEDIA CAMHB; plate type 384well; NBS; CORNING #3640; time 18 hr.
For assay [2], the system named is Candida albicans. As to conditions: 32 ug/mL.
Assay [3] deals with Cryptococcus neoformans. As to conditions: Concentration 32 ug.mL-1; ASSAY_TEST Inhibition of Fungal Growth; detection method Resazurin; Absorption (OD600-OD570); plate type 384well; NBS; CORNING #3640. For orientation: Resazurin is reduced to fluorescent resorufin, in cell work by metabolically active cells.

Entries with a potency or affinity are not part of this list.

With `C/C(Cc1ccccc1)=N/NC(=O)c1c[nH]c2ccc(O)cc12`, the figures for the Inhibition in assay [1], in assay [2] and in assay [3] were 5.8%, 0.37% and 4.37%, respectively.
The corresponding values for `N#CC1(Br)C(=NBr)Oc2ccc3ccccc3c2C1c1ccc([N+](=O)[O-])cc1` (centres undefined) are -0.48%, 2.19% and -71.87%.
The matching figures for `COc1ccc2cc(C3C4=C(CC(C)(C)CC4=O)Oc4nc5c(c(N)c43)CCCC5)c(Cl)nc2c1` (centres undefined): 5.45%, 7.25% and -9.09%.
In the case of `C=C1CN(C)c2ncc(C#N)c(=N)n21`, the figures for the Inhibition in assay [1], in assay [2] and in assay [3] were 0.03%, 0.69% and -57.29%, respectively.
As to `N#CC1=C(Cl)Oc2c(ccc3ccccc23)C1c1cccc([N+](=O)[O-])c1` (centres undefined), the Inhibition in assay [1] was 4.09%; in assay [2] it was 6.77%; in assay [3], -37.01%.
The corresponding values for `CNCc1cc2cc(OC)ccc2n1C.Cl` are 8.64%, -1.26% and 1.35%.
The matching figures for `COc1ccc(/C=C2/N=C(c3ccccc3)OC2=O)cc1OC`: -24.56%, -0.31% and -8.84%.
The matching figures for `Cl.Nc1c2c(nc3c1C(c1c(Cl)cccc1Cl)c1ccc4ccccc4c1O3)CCCC2` (centres undefined): 3.98%, -1.11% and -3.69%.
Turning to `COc1cccc(C2c3c(nc4c(c3N)CCCC4)Oc3ccc4ccccc4c32)c1` (centres undefined), the figures for the Inhibition in assay [1], in assay [2] and in assay [3] were 7.83%, -0.15% and -0.19%, respectively.
With `N#Cc1c(N)nc(NCCCC2CCN(Cc3ccccc3)CC2)c(C#N)c1-c1ccccc1`, the values for the Inhibition in assay [1], in assay [2] and in assay [3] were 32.61%, 1.5% and -34.35%, respectively.
For `CCOC(N)=CC#N`, the Inhibition in assay [1] is -6.69%; in assay [2], 0.84%; in assay [3] it was -10.57%.
With `COC(=O)C(=Cc1ccc([N+](=O)[O-])cc1)NC(=O)c1ccccc1`, the Inhibition in assay [1] was 11.76%; in assay [2], 0.51%; in assay [3], -0.7%.
The matching figures for `Cc1cnc2ccc(Br)cn12`: -1.82%, 1.23% and -0.9%.
The corresponding values for `O=C1NC(=O)C(=Cc2ccccc2)N1` are 12.73%, -0.05% and -1.42%.
Turning to `N#CC1=C(N)Oc2ccc3ccccc3c2C1`, the Inhibition in assay [1] is -0.19%; in assay [2], 0.68%; in assay [3], -44.07%.
The matching figures for `Nc1ccccc1C(=O)N/N=C/c1c[nH]c2ccccc12`: 18.84%, -0.37% and 0.1%.
Consider `Cn1cc(C(=O)NN)c2ccccc21`, for which the Inhibition in assay [1] was determined as 3.16%; in assay [2], 4.47%; in assay [3], 7.89%.
Regarding `Cl.OCC1CCN(Cc2ccccc2)CC1`, the values for the Inhibition in assay [1], in assay [2] and in assay [3] were 15.06%, 1.47% and -2.26%, respectively.
The matching figures for `COc1ccc(C2c3c(nc4c(c3N)CCCC4)Oc3ccc4ccccc4c32)cc1OC` (centres undefined): -20.58%, 2.65% and 0.83%.
Regarding `N#CC1=C(N)Oc2ccc3ccccc3c2C1c1ccccc1` (centres undefined), the Inhibition was 9.26% in assay [1], 1.08% in assay [2] and -36.46% in assay [3].
The matching figures for `N#Cc1cccnc1N`: 16.36%, 1.57% and -34.57%.
The corresponding values for `O=C1C=C(Nc2ccccc2)C(=O)N1c1ccccc1` are 6.46%, -0.48% and -3.49%.
Turning to `CC(=O)NC=C1C(=O)OC(C)(C)OC1=O`, the Inhibition in assay [1] is 18.67%; in assay [2] it was 0.54%; in assay [3], -4.92%.
The corresponding values for `CC#CCN(Cc1ccccc1)c1nc(N)c(C#N)cc1C#N` are -9.03%, 3.48% and -21.6%.
The matching figures for `COc1ccc2cc(C3C4=C(CC(C)(C)CC4=O)Oc4nc5c(c(N)c43)CCC5)c(Cl)nc2c1` (centres undefined): 7.42%, 10.1% and -1.53%.
`COc1ccc(C2C(C#N)=C(N)Oc3[nH]nc(C)c32)cc1` (centres undefined): the Inhibition was -10.09% in assay [1], 1.54% in assay [2] and -3.79% in assay [3].
As for `COc1ccc(C2c3c(ccc4ccccc34)OC(=NBr)C2(Br)C#N)cc1OC` (centres undefined), the Inhibition is 4.11% in assay [1], 18% in assay [2] and -72.67% in assay [3].
The matching figures for `NNC(=O)C1(NC(=O)c2ccccc2)CC1c1cccc(O)c1` (centres undefined): 19.56%, 0.45% and -0.7%.
`O=C(N/N=C/c1ccc([N+](=O)[O-])cc1)c1cc2ccccc2[nH]1`: the Inhibition is 7.41% in assay [1], 0.87% in assay [2] and -3.37% in assay [3].
The matching figures for `N#CC1(Br)C(=N)Oc2ccc3ccccc3c2C1c1cccc([N+](=O)[O-])c1` (centres undefined): 16.38%, 11.2% and -26.58%.
As for `COc1cccc(-c2c(C#N)c(=O)oc3c2ccc2ccccc23)c1`, the Inhibition is 2.22% in assay [1], 24.3% in assay [2] and -2.58% in assay [3].
With `O=Cc1cc2ccccc2nc1Cl`, the Inhibition was -2.74% in assay [1], 7.94% in assay [2] and -7.31% in assay [3].
The corresponding values for `O=C1OC(c2ccccc2)=NC1=Cc1ccc(Cl)cc1` are 7.19%, 1.2% and -3.18%.
As to `CC1Cc2c(Cl)nc3nc4c(c(N)c3c2NC1=O)CCCC4` (centres undefined), the Inhibition was 8.15% in assay [1], 2.83% in assay [2] and -81.78% in assay [3].
For the molecule `CC(=O)Oc1ccc(C=C2N=C(c3ccccc3)OC2=O)c(OC(C)=O)c1`, the Inhibition in assay [1] was 2.13%; in assay [2] it was 3.75%; in assay [3] it was -6.54%.
`COc1ccc(CNNC(=O)c2cc3ccccc3[nH]2)cc1`: the Inhibition was -6.62% in assay [1], 0.44% in assay [2] and -2.55% in assay [3].
The corresponding values for `O=C(N/N=C/Cc1ccccc1)c1cc2ccccc2n1Cc1ccccc1` are 4.61%, 1.98% and -1.83%.
The corresponding values for `O=C1NC(=S)N/C1=C\c1c[nH]c2ccccc12` are 4.51%, -0.31% and -1.8%.
